Compound activity deposited in PubChem by National Center for Advancing Translational Sciences (NCATS).
An excerpt weighted towards active compounds, which were near 2.5% of everything screened.
L3MBTL1 inh-1 – L3MBTL1 (human) inhibition. Q9Y468. AlphaScreen L3MBTL1–H3K9me1 peptide binding. Potency, µM (titrated, usually from 57.1 µM), usual class: inhibitors. 230,000 compounds, 0.66% hits; also: nearly all actives have a fitted effect of over 60% in size
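L3MBTL1 (50 nM) pre-complexed 30 min with biotinylated H3(1-15)K9me1 peptide (75 nM), then compounds added for 30 min at room temperature; AlphaScreen streptavidin donor/nickel chelate acceptor beads (10 ug/mL final) read after 30 min dark incubation.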
Pol eta inh-1 – inhibitors of human DNA polymerase eta | 390,000 compounds, 1.2% hits | AID 588591 | recombinant Pol eta, fluorescent DNA replication assay | Potency, µM (titrated, usually from 114 µM), most hits filed as inhibitors | Q9Y253
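Pol eta (10 nM) was preincubated with compounds for 15 min at room temperature, after which fluorescent replication substrate (50 nM final) was added to start the reaction. Fluorescence was read kinetically at 0 and 10 min.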
APE1 inh-1 – blocks human APE1 abasic DNA cleavage. 350,000 compounds, 0.35% hits. P27695. AID 2517. Potency, µM (highest dose often 65.8 µM), most hits filed as inhibitors. recombinant APE1, TAMRA/BHQ-2 abasic DNA cleavage fluorescence; also: nearly all actives have a fitted effect of over 55% in size
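Activity was derived from the fluorescence gain between first and third kinetic reads (60 s intervals, ex 525/em 598 nm) after 50 nM THF-abasic TAMRA/BHQ-2 duplex was added to 0.75 nM APE1 preincubated 15 min with compound.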
POLI inh – blocks human DNA polymerase iota activity | Pol iota fluorescent replication assay, 10 min | Potency, µM (titrated, usually from 115 µM), usual class: inhibitors | 390,000 compounds, 1% hits | Q9UNA4
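Pol iota at 10 nM preincubated 15 min with compounds at room temperature; reaction started with fluorescent substrate, 50 nM final. Fluorescence read kinetically at 0 and 10 min; buffer-only wells as negative control.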
Pol beta inh-1 – blocks human DNA polymerase beta activity | Pol beta primer extension/strand displacement, fluorescence kinetic | Potency, µM (top dose mostly 114 µM), actives largely listed as inhibitors | P06746 | AID 485314 | 340,000 compounds, 1.3% hits
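Curves were derived by four-parameter Hill fits of normalized qHTS data. The kinetic fluorescent primer-extension read was taken at 0 and 10 min after 50 nM substrate, following a 15 min room-temperature preincubation of 10 nM enzyme with compounds.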
Pol kappa inh-1 – DNA polymerase kappa (human) inhibition. 400,000 compounds, 0.53% hits. Q9UBT6. purified Pol kappa, fluorescent DNA synthesis assay, 10 min. AID 588579. Potency, µM (highest dose often 107 µM), actives largely listed as inhibitors
Target sequence (Q9UBT6 whole entry, looked up): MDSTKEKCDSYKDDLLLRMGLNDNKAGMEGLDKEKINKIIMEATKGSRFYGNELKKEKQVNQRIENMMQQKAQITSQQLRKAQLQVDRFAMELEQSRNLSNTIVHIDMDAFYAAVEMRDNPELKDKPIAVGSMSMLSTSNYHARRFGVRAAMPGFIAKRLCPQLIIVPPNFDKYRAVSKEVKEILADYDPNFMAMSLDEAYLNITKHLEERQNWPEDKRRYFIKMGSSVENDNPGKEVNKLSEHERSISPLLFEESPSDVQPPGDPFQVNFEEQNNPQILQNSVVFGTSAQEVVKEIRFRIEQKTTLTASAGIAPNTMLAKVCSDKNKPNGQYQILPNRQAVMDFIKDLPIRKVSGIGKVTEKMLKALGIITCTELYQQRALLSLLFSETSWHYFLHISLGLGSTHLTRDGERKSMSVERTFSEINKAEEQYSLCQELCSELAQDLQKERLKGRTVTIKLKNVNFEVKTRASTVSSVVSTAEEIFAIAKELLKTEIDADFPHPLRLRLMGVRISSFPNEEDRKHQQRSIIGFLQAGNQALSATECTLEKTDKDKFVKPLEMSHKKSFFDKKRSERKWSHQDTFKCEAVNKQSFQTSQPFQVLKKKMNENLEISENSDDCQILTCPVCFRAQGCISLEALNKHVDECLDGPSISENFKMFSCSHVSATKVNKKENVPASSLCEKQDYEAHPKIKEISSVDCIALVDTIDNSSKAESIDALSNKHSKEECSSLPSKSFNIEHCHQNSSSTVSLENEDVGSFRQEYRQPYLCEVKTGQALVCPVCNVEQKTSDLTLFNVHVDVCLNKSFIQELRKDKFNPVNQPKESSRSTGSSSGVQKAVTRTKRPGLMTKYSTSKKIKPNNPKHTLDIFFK
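10 nM Pol kappa preincubated 15 min at room temperature with compounds, then reaction started with substrate at 50 nM final. Fluorescence read kinetically at 0 and 10 min; buffer-only wells served as negative control.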
APE1 dye cs – displaces fluorescent dye from DNA, flagging APE1 artifacts; AID 2564; Potency, µM (highest dose often 28.5 µM), usual class: inhibitors; DNA fluorescent dye displacement counterscreen, fluorescence; shares compounds with APE1 inh-1; 480 compounds, 7% hits;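 also: loss of thiazole orange fluorescence as the dye is displaced from duplex DNA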
EndoIV counter – Endo IV (E. coli) inhibition counter-screen; shares compounds with APE1 inh-1; E. coli Endo IV, fluorogenic AP-site DNA cleavage; Potency, µM (top dose mostly 27.1 µM), actives largely listed as inhibitors; 560 compounds, 4% hits; AID 2565
APE1 inh-2 – confirmation of inhibitors of human APE1 endonuclease | purified APE1, fluorogenic abasic-site DNA cleavage | 750 compounds, 44% hits | shares compounds with APE1 inh-1 | Potency, µM (series often up to 57.1 µM), most hits filed as inhibitors; also: nearly all actives have a fitted effect of over 30% in size
APE1 FP inh – compounds that displace a DNA probe from human APE1. APE1 binding to TAMRA-labelled double-stranded DNA, fluorescence polarization displacement. AID 2573. 480 compounds, 7% hits. shares compounds with APE1 inh-1. Potency, µM (titrated, usually from 28.5 µM), actives largely listed as inhibitors
Pol beta inh-2 – Human Pol beta inhibitor hit validation. Potency, µM, usual class: inhibitors. shares compounds with Pol beta inh-1. 250 compounds, 87% hits. AID 540280. Pol beta primer extension/strand displacement, fluorescence kinetic; calls by dose curve
Klenow counter – counter-screen for DNA polymerase beta inhibitors: Klenow fragment inhibition | activity change, negative = inhibition, % at 57.1 µM | 250 tested, under 10 active | Klenow exo- polymerase counter-screen, fluorescent DNA substrate | shares compounds with Pol beta inh-1
HIV RT inh – inhibits HIV-1 reverse transcriptase in counter-screen. HIV-1 RT polymerase activity, counter-screen. AID 540301. 250 tested, under 10 active. activity % (negative = inhibition, positive = activation), % at 57.1 µM. shares compounds with Pol beta inh-1
L3MBTL1 inh-2 – L3MBTL1 binding inhibition validated; L3MBTL1 methyl-lysine binding inhibition, biochemical qHTS; 500 compounds, 91% hits; Potency, µM, usual class: inhibitors; shares compounds with L3MBTL1 inh-1; also: nearly all actives have a fitted effect of over 70% in size
L3MBTL1 ctr – counter-screen for L3MBTL1 inhibitors: AlphaScreen signal interference | shares compounds with L3MBTL1 inh-1 | AlphaScreen counterscreen, signal inhibition | Potency, µM (top dose mostly 57.1 µM), most hits filed as inhibitors | 500 tested, under 10 active
PGK validate – TbPGK inhibition, hit validation; shares compounds with Pol kappa inh-1; TbPGK coupled GAPDH assay, Kinase-Glo luminescence; Potency, µM (highest dose often 57.5 µM), actives largely listed as inhibitors; 500 compounds, 79% hits; also: nearly all actives have a fitted effect of over 65% in size
POLI cherry-pick – Human Pol iota inhibitor confirmatory assay. Pol iota primer extension, TAMRA/BHQ fluorescence. shares compounds with Pol kappa inh-1. Potency, µM, most hits filed as inhibitors. 1,500 compounds, 77% hits
Pol kappa inh-2 – confirmation of human DNA polymerase kappa inhibitors | Potency, µM, hits mostly inhibitors | shares compounds with Pol eta inh-1 | 920 compounds, 76% hits | purified Pol-kappa, fluorescent strand-displacement substrate
Pol eta inh-2 – Pol eta (human) inhibition, cherry-pick confirmation. shares compounds with Pol eta inh-1. Pol eta primer extension, TAMRA/BHQ fluorescence, 10 min. Potency, µM, usual class: inhibitors. 2,600 compounds, 64% hits. AID 720502
Of the large screens only hits and unclear results are named; the others gave an inactive call (follow-up assays come after a bar, where shown). Unless noted, calls follow the shape of the dose curve; as a rule, active = well fitted curve in the direction sought with a large enough effect; inconclusive = small, poorly fitted or top-dose-only effect, or another doubt; inactive = no such curve, though single readings can be large; an effect the other way counts as inactive or inconclusive.

O=C(O)C1Cc2ccccc2CN1C(=O)COc1ccc(Br)cc1 (stereo not drawn)	Pol eta inh-1 10µM, POLI inh inconclusive, Pol beta inh-1 32µM, Pol kappa inh-1 79µM (no result: L3MBTL1 inh-1) | APE1 inh-2 inactive | Pol eta inh-2 27
O=c1c(O)cccc2cc(O)c(O)c(O)c12	L3MBTL1 inh-1 0.56µM, APE1 inh-1 0.71µM, POLI inh inconclusive, Pol beta inh-1 0.16µM, Pol kappa inh-1 0.89µM | EndoIV counter inactive | APE1 inh-2 0.45µM | PGK validate 0.26µM | POLI cherry-pick 27 | Pol kappa inh-2 24 | Pol eta inh-2 19
NC(=O)c1ccc(-n2nnnc2SCC(=O)c2ccc(O)c(O)c2)cc1	L3MBTL1 inh-1 inconclusive, Pol eta inh-1 10µM, APE1 inh-1 4µM, POLI inh 14µM, Pol beta inh-1 10µM, Pol kappa inh-1 25µM | APE1 dye cs inactive | EndoIV counter inactive | APE1 inh-2 11µM | APE1 FP inh inactive | Pol eta inh-2 43
O=C(/C=C/c1ccc(O)c(O)c1)OC1C(O)CC(OC(=O)/C=C/c2ccc(O)c(O)c2)(C(=O)O)CC1O (stereo not drawn)	L3MBTL1 inh-1 1µM, Pol eta inh-1 inconclusive, APE1 inh-1 inconclusive, POLI inh 5µM, Pol beta inh-1 1.4µM, Pol kappa inh-1 inconclusive | APE1 dye cs inactive | EndoIV counter inactive | APE1 inh-2 inactive | APE1 FP inh inconclusive | L3MBTL1 inh-2 0.075 | L3MBTL1 ctr inactive | POLI cherry-pick 24
Cc1c(O)cc2c(c1O)C(=O)CC(c1ccc(O)cc1)O2 (stereo not drawn)	L3MBTL1 inh-1 4µM, Pol eta inh-1 8.9µM, APE1 inh-1 1.6µM, POLI inh inconclusive, Pol beta inh-1 1.3µM, Pol kappa inh-1 14µM | APE1 dye cs inactive | EndoIV counter inactive | APE1 inh-2 4.5µM | APE1 FP inh inconclusive | Pol beta inh-2 5 | Klenow counter inactive | HIV RT inh inactive | L3MBTL1 inh-2 6.7 | L3MBTL1 ctr inactive | Pol eta inh-2 inconclusive
N=C1/C(=C\c2ccc(-c3cccc(C(=O)O)c3)o2)C(=O)N=C2SC=C(c3ccccc3)N12	L3MBTL1 inh-1 22µM, Pol eta inh-1 8.9µM, APE1 inh-1 40µM, POLI inh 20µM, Pol beta inh-1 20µM, Pol kappa inh-1 40µM | APE1 inh-2 40µM | POLI cherry-pick 30 | Pol eta inh-2 9.5
CCOc1ccc(C(=O)NCC(=O)NC(C)CCc2ccccc2)cc1OCC (stereo not drawn)	none (no result: L3MBTL1 inh-1)
O=c1cc2c(=O)oc3cc(O)c(O)oc3c2c(O)c1O	L3MBTL1 inh-1 0.32µM, Pol eta inh-1 0.71µM, APE1 inh-1 0.35µM, POLI inh 1.1µM, Pol beta inh-1 0.35µM, Pol kappa inh-1 2.8µM | APE1 dye cs inconclusive | EndoIV counter inactive | APE1 inh-2 0.13µM | APE1 FP inh inactive | L3MBTL1 inh-2 0.17 | L3MBTL1 ctr inconclusive | PGK validate inconclusive | POLI cherry-pick 1.1 | Pol kappa inh-2 0.95 | Pol eta inh-2 1.2
Cc1cn([C@H]2C[C@H](O)[C@@H](CNCc3ccc4ncccc4c3)O2)c(=O)[nH]c1=O	none (no result: L3MBTL1 inh-1, APE1 inh-1, POLI inh, Pol beta inh-1, Pol kappa inh-1)
COc1cc(CC2COC(c3ccc(O)c(OC)c3)C2COC(C)=O)ccc1O (stereo not drawn)	Pol eta inh-1 3.5µM, APE1 inh-1 4µM, POLI inh 10µM, Pol beta inh-1 6.3µM, Pol kappa inh-1 22µM (no result: L3MBTL1 inh-1) | APE1 dye cs inactive | EndoIV counter inactive | APE1 inh-2 10µM | APE1 FP inh inactive | PGK validate 8.2µM
COc1cc(C(=O)N2CCCCCCC2)ccc1OC1CCN(C(C)=O)CC1	none (no result: L3MBTL1 inh-1)
C/C(=N\NC(=O)Cc1csc(N2CCOCC2)n1)c1ccccc1	none (no result: L3MBTL1 inh-1)
CCn1nnc2sc3c(c2c1=O)CCC(C)C3 (stereo not drawn)	none
CC(=O)Nc1ccc(/C=C/c2nc3ccccc3s2)cc1	POLI inh inconclusive (no result: L3MBTL1 inh-1, Pol eta inh-1, APE1 inh-1, Pol beta inh-1)
CC1(CC(=O)N/N=C/c2cc([N+](=O)[O-])c(O)cc2O)OCCO1	L3MBTL1 inh-1 inconclusive, Pol eta inh-1 22µM, APE1 inh-1 14µM, POLI inh inconclusive, Pol beta inh-1 4.5µM, Pol kappa inh-1 inconclusive | APE1 dye cs inconclusive | EndoIV counter inactive | APE1 inh-2 13µM | APE1 FP inh inconclusive | Pol eta inh-2 inconclusive
